Experimental data published in PubChem BioAssay (NCATS).
Inconclusive results are not listed. Active and inactive are the calls of the source. Calls come from the whole dose curve; as a rule, active = well fitted inhibition curve with a large enough effect; inconclusive = small, poorly fitted or top-dose-only effect; inactive = no such curve, though single readings can be large or run the other way.

Biological target: Cytochrome P450 3A7 (Homo sapiens) (UniProt P24462)
Assay: Cytochrome P450 family 3 subfamily A member 7 (CYP3A7) small molecule antagonists: luciferase biochemical qHTS assay (AID 1963596); note: nearly all actives have a fitted effect of over 40% in size
Conditions: P450-Glo CYP3A7 enzyme luminescence, 1 h; series mostly up to 57.4 µM; activity change, negative = inhibition: at the top concentration
Description: National Center for Advancing Translational Sciences [NCATS] Assay Overview: Cytochrome P450 (CYP) enzymes are membrane-bound hemeproteins that play a key role in metabolism of drugs and xenobiotics. The CYP3A subfamily is the most abundant, representing 30% of the total adult hepatic CYP content, whereas CYP3A7 is found predominantly in human fetal liver and accounts up to 50% of the total fetal hepatic CYP content. Testing the effect of chemicals on CYP isozymes is useful to minimize the adverse drug reactions and toxicities in the drug development process. Chemicals were tested for their effect on CYP enzyme activities by using P450-Glo (TM) screening systems (Promega Corporation, Madison, WI). These systems provide a luminescent method containing proluciferin substrates and are converted to luciferin products by CYP isozymes. The luciferin products formed are detected with a luciferin detection reagent, and the amount of light produced is proportional to CYP activity. P450-Glo (TM) CYP3A7 screening system (Catalog. No. V8812) was used to detect the compounds that interfere with CYP3A7 activity. The positive control compound used for CYP3A7 assay is ketoconazole (Sigma-Aldrich, St. Louis, MO).
Assay Protocol Summary: Two ul of enzyme-substrate mix was dispensed into medium binding white/solid 1536-well plates (Greiner Bio-One North America Inc., Monroe, NC) using a Flying Reagent Dispenser (FRD, Aurora Discovery, San Diego, CA). Compounds dissolved in DMSO, and positive control (ketoconazole) were transferred to the assay plates at 23 nl using a Pintool station (Wako, San Diego, CA). The assay plates were incubated at room temperature for 10 min. Then 2 ul of NADPH regeneration solution was added to each well of the assay plates using an FRD and incubated at room temperature for 1 h. The reaction was stopped by adding 4 ul of detection reagent using an FRD and after 20 min incubation at room temperature the luminescence signal was measured using a ViewLux plate reader (Perkin Elmer, Shelton, CT). Data were expressed as relative luminescence units.
% is set by controls: 0 for no effect and ±100 for the full control effect; potency is the fitted concentration of half-maximal effect.

Cytochrome P450 3A7 (Homo sapiens), sequence (P24462 whole entry, looked up): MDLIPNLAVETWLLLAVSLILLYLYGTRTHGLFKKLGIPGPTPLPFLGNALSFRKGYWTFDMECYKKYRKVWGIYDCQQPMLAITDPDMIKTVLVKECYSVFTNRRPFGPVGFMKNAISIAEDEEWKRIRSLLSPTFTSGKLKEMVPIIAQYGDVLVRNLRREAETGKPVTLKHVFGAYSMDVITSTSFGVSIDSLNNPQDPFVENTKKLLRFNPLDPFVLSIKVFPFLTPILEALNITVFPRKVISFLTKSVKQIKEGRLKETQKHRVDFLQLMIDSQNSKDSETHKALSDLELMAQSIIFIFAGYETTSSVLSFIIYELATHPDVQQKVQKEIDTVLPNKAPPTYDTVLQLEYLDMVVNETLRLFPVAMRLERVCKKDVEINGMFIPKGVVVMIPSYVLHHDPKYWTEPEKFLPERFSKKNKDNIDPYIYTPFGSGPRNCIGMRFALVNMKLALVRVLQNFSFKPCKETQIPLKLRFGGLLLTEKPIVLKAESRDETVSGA

| SMILES | activity change, negative = inhibition | Potency |
| --- | --- | --- |
| Cc1ccc(C)c(Nc2nc3nonc3nc2Nc2cccc(C)c2C)c1 | 3.21% (inactive) | – |
| Cc1ccnn1-c1ccc(C(=O)N2CCN(S(=O)(=O)c3ccc(Cl)c(C(F)(F)F)c3)CC2)cc1 | -24.8% (inactive) | – |
| Cc1nnc(-c2ccc(-c3ccc(C(=O)Nc4ccc(O)c(N5CCN(C)CC5)c4)cc3)c(C)c2)o1 | -24% (inactive) | – |
| CC(=O)Nc1c(I)c(NC(C)=O)c(I)c(C(=O)O)c1I | -3.53% (inactive) | – |
| Cc1cnn(-c2ccccc2)c1NC(=O)COCc1ccccc1 | -13.9% (inactive) | – |
| CCN(CCCO)CCCOc1ccc2c(Nc3cc(CC(=O)Nc4cccc(F)c4)[nH]n3)ncnc2c1 | – | 14.1 µM (active) |
| CN/C(=C\[N+](=O)[O-])NCCSCc1csc(CN(C)C)n1 | -15% (inactive) | – |
| c1ccc2c(-c3cnn4cc(-c5ccc(N6CCNCC6)cc5)cnc34)ccnc2c1 | -8.59% (inactive) | – |
| CCN(CCO)CCCC(C)Nc1ccnc2cc(Cl)ccc12 (stereo not given) | 10.6% [at 4.83 µM] (inactive) | – |
| NC(CS)C(=O)O (stereo not given) | -1.75% (inactive) | – |
| O=C(Nc1cccnc1)c1cc(-c2ccnc(F)c2)ccc1OCc1ccccc1 | -2.93% (inactive) | – |
| COC(=O)c1ccc(N2CCN(C)CC2)c(NC(=O)c2cccc(OC)c2)c1 | 0% (inactive) | – |
| C[C@@H]1CN(c2c(F)c(N)c3c(=O)c(C(=O)O)cn(C4CC4)c3c2F)C[C@H](C)N1 | 18.7% [at 23.9 µM] (inactive) | – |
| Nc1ccc(S(N)(=O)=O)cc1 | -8.57% (inactive) | – |
| CCOC(=O)C(=O)c1csc(NC=O)n1 | -20.3% (inactive) | – |
| CCCc1ncc(C[n+]2ccccc2C)c(N)n1 | -2.23% (inactive) | – |
| OC[C@@H](O)C(O)[C@@H](O)CO (stereo not given in full) | -1.26% (inactive) | – |
| CC(=O)N(O)CCCCCNC(=O)CCC(=O)N(O)CCCCCNC(=O)CCC(=O)N(O)CCCCCN | -0.836% (inactive) | – |
| O=C(O)C[C@@H](NC(=O)c1cc(-c2ccc(-c3ccncc3)cc2)cs1)c1ccccc1 | 4.96% (inactive) | – |
| COc1ccc(/C(C)=C/C(=O)O)c(OC)c1 | 18.7% (inactive) | – |

| SMILES | activity change, negative = inhibition | Potency |
| --- | --- | --- |
| CCOc1cc(C(C)(C)C)ccc1C1=NC(C)(c2ccc(Cl)cc2)C(C)(c2ccc(Cl)cc2)N1C(=O)N1CCN(CCCS(C)(=O)=O)CC1 (stereo not given) | – | 2.82 µM (active) |
| Cc1cc(C)cc(NC(=O)Cc2ccc(OC(C)(C)C(=O)O)cc2)c1 | -20.6% (inactive) | – |
| Cn1cc(S(C)=O)c(=O)c2ccc(F)cc21 (stereo not given) | -14.2% (inactive) | – |
| O=c1[nH]c(=O)c2[nH]c(=O)[nH]c2[nH]1 | 3.23% [at 11.5 µM] (inactive) | – |
| O=C(O)CCCCC(=O)O | -12.2% (inactive) | – |
| C[N+]1(C)[C@@H]2CC(OC(=O)[C@H](CO)c3ccccc3)C[C@H]1[C@@H]1O[C@@H]12 (stereo not given in full) | 8.17% (inactive) | – |
| CN(N=O)C(=O)N[C@@H]1[C@@H](O)[C@H](O)[C@@H](CO)O[C@@H]1O | -25.6% (inactive) | – |
| CN1C(=O)CC[C@H]1c1cccnc1 | 15.7% (inactive) | – |
| CCOc1cc(NC(C)=O)ccc1C(=O)OC | -26.9% (inactive) | – |
| Cc1cc(=O)oc2cc(O)ccc12 | -11.1% (inactive) | – |
| O=C(O)CN(CCN(CC(=O)O)CC(=O)O)CCN(CC(=O)O)CC(=O)O | 0.575% [at 23.9 µM] (inactive) | – |
| CC(C)NCC(O)COc1ccc(COCCOC(C)C)cc1 (stereo not given) | -21.4% (inactive) | – |
| COCCCNCC1COc2ccccc2O1 (stereo not given) | 0.747% (inactive) | – |
| COc1cc(N2CCOCC2)ccc1Nc1ncc(Cl)c(Nc2ccccc2NS(C)(=O)=O)n1 | 0% (inactive) | – |
| NCC1CCC(C(=O)Oc2ccc(CCC(=O)O)cc2)CC1 (stereo not given) | 0.729% (inactive) | – |
| C[C@@H]1CCC[C@H](C)N1 | 11.8% (inactive) | – |
| CN1C(C(=O)Nc2ccccn2)=C(O)c2sccc2S1(=O)=O | -2.49% (inactive) | – |
| Cc1cccc(C)c1NC(=O)c1ccccc1C(=O)O | -0.236% (inactive) | – |
| C=CCn1c(=O)n([C@@H]2O[C@H](CO)[C@@H](O)[C@H]2O)c2nc(N)[nH]c(=O)c21 | -20% (inactive) | – |
| Cc1ncc([N+](=O)[O-])n1C | -1.48% (inactive) | – |
